# GCN5L2 inh: qHTS Assay for Inhibitors of GCN5L2. Potency, µM (series often up to 58.9 µM), without a hit: top-dose activity change, negative = inhibition, hits mostly inhibitors. AID 504327, 2011. 0.21% of 390,000 active. GCN5L2 HAT assay, ThioGlo1 CoA-SH fluorescence. Histone acetyltransferase KAT2A (Homo sapiens), Q92830; also: % is scaled to controls: 0 for no effect and ±100 for the full control effect
#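 Preincubate 20nM GCN5L2 with compound 15 min, RT → add 50uM ThioGlo1 + 75uM H3(1-25) + 70uM acetyl-CoA → read fluorescence 0 and 20 min. Primary qHTS; fluorescent artifacts likely.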
# JMJD2E inh: qHTS Assay for Inhibitors of Human Jumonji Domain Containing 2E (JMJD2E). Lysine-specific demethylase 4E (Homo sapiens), B2RXH2. JMJD2E catalytic domain, FDH-coupled NADH fluorescence (FDH is formaldehyde dehydrogenase). Potency, µM (titrated, usually from 57.1 µM), inactives show top-dose activity change, negative = inhibition, actives largely listed as inhibitors. 1.6% of 230,000 active; active = well fitted inhibition curve with a large enough effect, not every such curve was filed as active; inconclusive = small, poorly fitted or top-dose-only effect, or another doubt; inactive = no such curve, though single readings can be large or run the other way;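 also: 0% = wells with enzyme and -100% = buffer wells without enzyme; nearly all actives have a fitted effect of over 50% in size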
# Target sequence (B2RXH2 1-337 limits assumed): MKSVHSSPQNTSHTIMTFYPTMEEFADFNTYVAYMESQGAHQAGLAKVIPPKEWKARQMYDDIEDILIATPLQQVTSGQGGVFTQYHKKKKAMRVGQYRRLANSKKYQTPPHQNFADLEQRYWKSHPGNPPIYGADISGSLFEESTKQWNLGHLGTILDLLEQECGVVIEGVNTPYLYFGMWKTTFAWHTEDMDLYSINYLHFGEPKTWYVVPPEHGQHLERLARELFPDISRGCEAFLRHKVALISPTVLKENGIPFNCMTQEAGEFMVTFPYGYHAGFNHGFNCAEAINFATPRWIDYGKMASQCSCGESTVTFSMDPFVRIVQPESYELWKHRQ
# NPSR antag: qHTS Assay for Antagonists of the Neuropeptide S Receptor: cAMP Signal Transduction; Q6W5P4; CHO-NPSR cells, cAMP TR-FRET, antagonist mode; Potency, µM (doses to about 38.3 µM), without a hit: top-dose activity change, negative = inhibition, usual class: inhibitors; 1% of 220,000 active; AID 1461, 2008; also: % is scaled to controls: 0 for no effect and ±100 for the full control effect; nearly all actives have a fitted effect of over 50% in size
# Target sequence (Q6W5P4 whole entry, looked up): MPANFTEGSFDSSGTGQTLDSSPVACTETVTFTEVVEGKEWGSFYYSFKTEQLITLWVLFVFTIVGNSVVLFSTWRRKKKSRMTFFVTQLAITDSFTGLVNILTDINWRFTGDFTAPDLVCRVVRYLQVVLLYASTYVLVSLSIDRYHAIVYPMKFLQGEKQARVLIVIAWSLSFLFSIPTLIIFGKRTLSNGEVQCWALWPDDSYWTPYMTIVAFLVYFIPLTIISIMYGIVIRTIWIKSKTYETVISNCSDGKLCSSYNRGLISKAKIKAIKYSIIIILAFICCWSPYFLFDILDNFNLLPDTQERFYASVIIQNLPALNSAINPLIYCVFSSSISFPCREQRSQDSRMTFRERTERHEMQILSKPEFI
# Epigenetic reg: Quantitative High-Throughput Screen for Regulators of Epigenetic Control. murine LDR cells, GFP reporter derepression, 30 h. Potency, µM (titrated, usually from 53.9 µM), for inactives: at the highest dose GFP activation, actives largely listed as activators. 0.2% of 280,000 active; also: % of control where 0% means no effect; nearly all actives have a fitted effect of over 60% in size
#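 Reporter derepression read as number of fluorescent GFP-positive objects, 20-120 um in size, counted by laser-scanning cytometer. Mouse LDR line with an epigenetically silenced CMV-GFP locus; compound incubation 30 h, 37 C.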
# Sfp inh: qHTS Assay for Inhibitors of Bacillus subtilis Sfp phosphopantetheinyl transferase (PPTase) | Biochemical Sfp PPTase activity, qHTS | 3.5% of 310,000 active | Potency, µM, for the others: largest response in the series, negative = inhibition, hits mostly inhibitors | 4'-phosphopantetheinyl transferase ffp (Bacillus subtilis), Q9F4F7 | AID 1490, 2009;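 also: the enzyme is Sfp with the accession as filed and its product quenches rhodamine fluorescence; 0% = enzyme reaction without inhibitor and -100% = no enzyme wells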
#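 Compounds were incubated with enzyme (final 15 nM) for 15 min at room temperature before substrate addition started the reaction. Fluorescence at 525 nm excitation, 598 nm emission was recorded immediately and after 30 minutes.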
# IMPase Li inh: qHTS Assay for Identifying the Cell-Membrane Permeable IMPase Inhibitors: Potentiation with Lithium. Potency, µM (top dose mostly 59.4 µM), without a hit: at the top dose activity, negative = IMPase inhibition, most hits filed as inhibitors. AID 1457, 2008. CHO-M1 cells, IP1 TR-FRET (IP-One), carbachol + lithium. 0.35% of 210,000 active;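 also: IP1 builds up when IMPase is blocked and the TR-FRET signal falls; plate controls were basal vehicle for no effect and high inhibitor control for full effect; nearly all actives have a fitted effect of over 50% in size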
#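 CHO cells stably expressing M1 receptor (2000/well, cultured 16–30 h) treated 30 min at 37C with compound plus low lithium. Cytosolic IP1 by TR-FRET (665/620 ratio and 620 channel) after 10 min lysis; AC50 by Hill fit.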
# * marks the source's active call; other numbers are inactive results; ? = inconclusive; . = not tested or not shown; ! = repeats disagree; [ ] = dose if it differs, or a comment. Most compounds without a hit are left out; they make up all but 3.6% or so of the library. Unless noted, calls follow the shape of the dose curve; as a rule, active = well fitted curve in the direction sought with a large enough effect; inconclusive = small, poorly fitted or top-dose-only effect, or another doubt; inactive = no such curve, though single readings can be large; an effect the other way counts as inactive or inconclusive. Potency is read from the fitted curve at half-maximal effect.
SMILES,GCN5L2 inh,JMJD2E inh,NPSR antag,Epigenetic reg,Sfp inh,IMPase Li inh
Cc1nn(CCC#N)c2nc(-c3ccccc3)cc(C(F)(F)F)c12,-5%,?,-16%[46.1 µM],2%,-12%,1%[38.3 µM]
CC(=O)c1ccc(N2CCN(C(=O)C3CCN(S(=O)(=O)c4ccc(Br)s4)CC3)CC2)cc1,-1%,.,.,7%,.,.
Nc1c(O)ccc2c1C(=O)c1ccccc1C2=O,-3%,1%,10µM*,0%,-8%,110%
COc1ccccc1C1CN(c2ccc(F)cc2F)N=C1c1cccs1 (stereo unspecified),-2%,?,-10%[46.1 µM],-2%,?,14µM*
Cc1cccc(Cn2c(SCc3ccc(C(=O)NCCc4ccccc4)cc3)nc3ccncc32)c1,-5%,.,.,6%,.,.
Cc1ccc(-n2c(-c3ccccc3)c[nH]c2=S)cc1,-10%,-13%,-11%,0%,-22%,-3%
CCC(=O)NNc1nc2c(Cl)cccc2s1,-9%,-12%,15%,-4%,6%,-6%
Oc1csc(Cc2nc(-c3ccc(-c4ccccc4)cc3)cs2)n1,-4%,4%,-7%[46.1 µM],-3%,-3%,-24%[38.3 µM]
Cc1ccc(-c2nnc3ccccc3c2C(=O)Nc2ccccc2F)cc1,-5%,.,.,-2%,.,.
O=C(Nc1ccc(C(=O)O)cc1)/C(=C\c1ccco1)NC(=O)c1ccc(Br)o1,-12%,.,.,.,50µM*,.
COc1cc(C(=S)N2CCOCC2)cc(OC)c1OC(=O)c1ccc(C)cc1,-5%,.,.,.,14%,.
Cc1ccccc1-n1c(-c2ccco2)n[nH]c1=S,4%,?,2%,-5%,4%,-10%
COc1ccc(CC2(CO)CCN(Cc3cccnc3)CC2)cc1,-1%,8%,31%,2%,8.9µM*,4%
CCC(=O)OC1=CN(Cc2ccccc2)S(=O)(=O)c2ccccc21,-13%,.,.,-2%,.,.
COc1ccc(Nc2nc(-c3ccc(C)cc3)nc3ccccc23)c(OC)c1,-10%,.,.,1%,.,.
Cc1ccc(NC(=O)CN2C(=O)N/C(=C/c3ccc4c(c3)OCCO4)C2=O)cc1,-1%,.,.,.,1%,.
CCCCCCCCCCOC(=O)Cn1c(COc2ccccc2)[n+](C)c2ccccc21,-5%,.,.,.,40µM*,.
S=C(Nc1cc(Cl)ccc1Cl)Nn1cnnc1,-4%,2%,15%,0%,18µM*,.
COc1ccc(C2CC(=O)C3=C(C2)Nc2ccccc2N(C(C)=O)C3c2ccco2)cc1 (stereo unspecified),-1%,-11%,-20%[46.1 µM],0%,1%,-4%[38.3 µM]
C=CCOC(=O)N[C@@H](c1ccc(Br)cc1)C(C(C)=O)C(C)=O,.,-4%,.,-1%,-13%,0%
Cc1cc(NN)nc(Cc2ccccc2)n1,8%,.,.,.,50µM*,.
CCOC(=O)C1=C(C)NC(C)=C(C(=O)OCC)C1c1c(F)c(F)c(F)c(F)c1F,-25%,.,.,.,.,.
CCCCc1nc(N2CCN(C(=O)c3ccco3)CC2)c(C#N)c2c1CCCC2,?,.,.,.,45µM*,.
N[C@@H](COP(=O)(O)O)C(=O)O,?,2%,3%[46.1 µM],-1%,40µM*!,12%
CN(C)c1ccc(C(=S)N2CCN(c3ccc([N+](=O)[O-])cc3)CC2)cc1,?,-5%,14%,0%,3.5µM*,.
SMILES,GCN5L2 inh,JMJD2E inh,NPSR antag,Epigenetic reg,Sfp inh,IMPase Li inh
COc1cc(N2CCCC2)c(OC)cc1/C=C(/C#N)c1ccc(F)cc1,-12%,3%,-25%[46.1 µM],14µM*,?,8%
Cc1cc(C)c(O)c(N)c1,-5%,16µM*,-4%,6%,20µM*,14%
COC(=O)CCCC1=CC2=C(c3ccccc3)C(=O)C(C)(OC(=O)C3CCCC3)C(=O)C2=CN1CCCOC(C)C (stereo unspecified),.,3.5µM*,.,.,-17%,4%
COc1ccc(/C=C(\C#N)C(=O)Nc2cc(S(=O)(=O)N3CCOCC3)ccc2N2CCCC2)cc1,-4%,-23%,-5%,-2%,35µM*,5%
CC1(C)OC1COc1c2ccoc2cc2oc(=O)ccc12 (stereo unspecified),-4%,32µM*,7%,0%,10%,10%
CCn1cc(CNC(=O)c2cc(-c3ccc(C)cc3)nc3ccc(Br)cc23)c(C)n1,-11%,.,.,16µM*,.,.
O=[N+]([O-])c1ccc(N2CCN(CCOCCO)CC2)c([N+](=O)[O-])c1,?,10µM*,-19%,-1%,-22%,-1%
CCN1C(=O)C(C(=O)c2ccccc2)SC1=S (stereo unspecified),-4%,-11%,-3%,-3%,20µM*,7%
Cc1ccc2cc(CN(CCCN3CCOCC3)C(=O)NC3CCCCC3)c(=O)[nH]c2c1C,-7%,?,?,-1%,20%,-2%[38.3 µM]
Cc1nc2cnc(N(C)C)nc2n(CCC#N)c1=O,-21%,.,.,.,32%,6%
CCOc1cc(C(=S)N2CCOCC2)ccc1OC(=O)c1cc(OC)c(OC)c(OC)c1,-2%,.,.,.,13%,.
COC(=O)N1CCC2(CC1)CN(c1ccccc1)C2,0%,.,.,.,0%,2%
COc1ccc2c(c1)c(CC(=O)NCc1ccc3c(c1)OCO3)c(C)n2C(=O)c1ccc(Cl)cc1,.,-17%,.,-1%,0%,4%
CC(/C=C1\SC(=S)N(NC(=O)c2ccc(O)cc2)C1=O)=C\c1ccccc1,-9%,2%,-15%,1%,50µM*,1%
CN(C)C(=O)c1ccc(-c2cncnc2NCc2cccs2)cc1,-27%,?,.,-1%,50µM*,-7%
Fc1ccc(NCc2nnc3n2CCCCC3)cc1Cl,-26%,.,.,6%,.,.
COc1cccc(C2C3=C(N=c4s/c(=C\c5ccc(O)cc5)c(=O)n42)c2ccccc2CC3)c1OC (stereo unspecified),48%,-5%,-14%[46.1 µM],?,5%,-6%
CC(=O)N1CCc2cc(C(=O)CN3CCN(c4ccccc4F)CC3)ccc21,-16%,?,-7%[46.1 µM],1%,50µM*,18%[38.3 µM]
COc1ccccc1CNC(=O)C1CCCN(S(=O)(=O)c2ccc3c(c2)oc(=O)n3C)C1 (stereo unspecified),-4%,.,.,1%,.,.
CCOC(=O)c1c(-c2ccc(C)cc2)csc1NC1=NS(=O)(=O)c2ccccc21,-4%,4%,?,1%,18%,11µM*
